Reference: PubChem BioAssay
Entries with a potency or affinity are not part of this list. Calls of active or inactive are those of the source. The limit is not given here; nearly all actives have IC50 up to about 0.91 µM.

target: Calcium-dependent protein kinase 4 (Plasmodium falciparum (isolate 3D7)) (UniProt Q8IBS5); experiment: PfCDPK4 kinase inhibitors, biochemical, TCAMS library (AID 1159588); settings: recombinant PfCDPK4, Kinase-Glo ATP depletion luminescence
Sequence (Q8IBS5 whole entry, looked up): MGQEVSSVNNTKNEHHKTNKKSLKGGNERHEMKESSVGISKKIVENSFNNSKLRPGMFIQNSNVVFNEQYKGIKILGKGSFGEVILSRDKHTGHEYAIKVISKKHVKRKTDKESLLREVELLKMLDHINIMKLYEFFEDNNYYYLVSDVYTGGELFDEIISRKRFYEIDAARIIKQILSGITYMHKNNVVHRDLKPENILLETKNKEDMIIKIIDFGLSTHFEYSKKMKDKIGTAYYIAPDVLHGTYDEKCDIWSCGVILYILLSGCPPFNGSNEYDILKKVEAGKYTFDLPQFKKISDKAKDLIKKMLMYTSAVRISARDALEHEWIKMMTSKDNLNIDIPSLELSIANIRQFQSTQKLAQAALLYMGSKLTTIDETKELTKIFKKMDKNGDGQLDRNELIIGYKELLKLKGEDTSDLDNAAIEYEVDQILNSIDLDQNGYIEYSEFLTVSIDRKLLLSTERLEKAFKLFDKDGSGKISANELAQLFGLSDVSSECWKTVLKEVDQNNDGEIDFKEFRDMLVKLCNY

outcome, inactive:
c1cncc(Oc2ccc(Nc3ccnc4cc(-c5cccc(CN6CCCCC6)c5)ccc34)cc2)c1
CCCC(C)NC[C@@H](O)[C@H](Cc1ccccc1)NC(=O)c1cc(C2CCCC2)cc(N2CCCCS2(=O)=O)c1 (stereo not given in full)
O=C(Nc1ccc(Cl)cc1)Nc1cccc(-c2ccc(-c3nc4ccccc4[nH]3)cc2)c1
CC(=O)c1ccc(NC(=O)Nc2ccc(N(C)c3ccnc(NC4CC4)n3)cc2)cc1
CCOc1c(N2CCN(CCCCNC(=O)c3ccc(NC(=O)c4ccc(Cl)cc4)cc3)CC2)ccc2ccccc12
CCCCc1cc(NCc2ccncc2)nc(Nc2ccc(C)cc2)n1
Cc1ccc(F)c(C(=O)Nc2cccc(-c3nn4ccccc4c3-c3ccnc(Nc4cccc(F)c4)n3)c2)c1F
O=C(CSc1ccccn1)Nc1c(F)cccc1F
Cc1cccc2[nH]c(-c3ccc(-c4ccc(NC(=O)Nc5ccc(Cl)c(Cl)c5)cc4)s3)nc12
O=c1ccc2ncc(Cl)c3c2n1CC3CN1CCC(NCc2cc3c(cn2)OCCO3)CC1 (stereo not given)
Cc1cc(-c2nc3cncc(-c4cccc(CN5CCCC5Cc5cccnc5)c4)c3n2C)nn1C (stereo not given)
C=C[C@]1(C)C[C@@H](OC(=O)NC(=O)C2CCN(C(=O)CSc3ccccc3)CC2)[C@]2(C)[C@H](C)CC[C@]3(CCC(=O)[C@H]32)[C@@H](C)[C@@H]1O
COc1ccc2c(c1)[nH]c1c(/C=C/c3ccc([N+](=O)[O-])cc3)nccc12
CN1CCN(CCCN(Cc2cccc(-c3ccc(CNCc4ccc5c(c4)OCO5)cc3)c2)C(=O)CCC2CCCC2)CC1
Cc1cc(N[C@@H](Cc2ccccc2)C(=O)NCc2cccc(F)c2)nc(NCCc2cccnc2)n1
O=S(=O)(c1cc(Cl)c(Cl)cc1Cl)N1CCCCC(c2ccc(C(F)(F)F)cc2)=N1
COc1ccc(CCn2c(=N)c(C(=O)NCc3ccc(C)cc3)cc3c(=O)n4ccccc4nc32)cc1
FC(F)(F)c1cccnc1N1CCC(Nc2nc3ccc(Cl)cc3[nH]2)CC1
CCOc1cccc2nc(NCCCNCc3ccc(Cl)c(Cl)c3)cc(NCCCNCc3ccc(Cl)c(Cl)c3)c12
O=[N+]([O-])c1ccc2ncnc(Nc3ccc(F)c(Cl)c3)c2c1
O=C(NCc1ccc(F)cc1)Nc1ccc(-c2cccc(-c3nc4ccc(F)cc4[nH]3)c2)cc1
Clc1ccc(-c2ccc(C=NNc3nc(Nc4ccccc4)nc(Nc4ccccc4)n3)o2)cc1Cl
COc1ccc(Nc2c3ccc(Cl)cc3nc3ccc(OC)cc23)cc1
CCC(C)NC(=O)CN1CN(c2ccccc2)C2(CCN(C(=O)c3ccc(C(C)(C)C)cc3)CC2)C1=O (stereo not given)
COc1ccc(C2CCN(CCCCNC(=O)c3ccc(NC(=O)c4ccc(Cl)cc4)cc3)CC2)c(C)c1
O=C(NCCc1ccccc1)c1cc(-c2cccnc2)cnc1NCC1CC1
Cc1nccc2c(NC(=O)N[C@@H]3CCN(c4ncc(C(F)(F)F)cc4Br)C3)cccc12
Nc1cccc(CNCc2cccc(-c3cccc(-c4nc5ccc(C(F)(F)F)cc5[nH]4)c3)c2)c1
CC1CN=C(c2cccc(NC(=O)Nc3cccc(C4=NCC(C)N4)c3)c2)N1 (stereo not given)
COc1ccc(-c2ccc(CN(C)C3CCC(NC(=O)c4cc5ccccc5[nH]4)CC3)cc2)cn1 (stereo not given)
N#Cc1ccc(-c2ccc(C(=O)NC3CCN(CCN4CCC(c5cn(CCO)c6ccccc56)CC4)CC3)cc2)cc1
COc1ccc(S(=O)(=O)Nc2cc(C)cc(Br)c2OC)cc1N1CCN(C(=O)C(Cl)(Cl)Cl)CC1
CC(C)CNCc1ccc(-c2ccccc2CN(C(=O)NCCc2ccccc2)C2CCN(Cc3ccccc3)CC2)cc1
c1ccn2c(Sc3ncnc4sccc34)ncc2c1
CC(Oc1ccc(NC(=O)c2cccs2)cc1)C(=O)c1ccc(Cl)cc1 (stereo not given)
Cc1cc(NCCC(=O)Nc2ccccc2)nc(NCCc2ccccc2)n1
COc1ccc2nccc(N3CCN(CCNCc4ccc5c(n4)NC(=O)CO5)CC3)c2n1
CN(C)C(=O)c1cc(CNCc2ccccc2)ccc1-c1cccc(CNCc2ccc(-c3ccccc3)cc2)c1
COC(=O)c1cccc(CNCc2cccc(-c3cccc(-c4nc5ccc(C(F)(F)F)cc5[nH]4)c3)c2)c1
CC[C@H](C)CNC(=O)c1cncc(-c2ccc(CNCCCc3ccccc3)cc2)c1
